The results in this text go back to PubChem BioAssay (EPA / NIEHS).

Test [1] is described as follows: APR_HepG2_P-H2AX_72hr: Apredica 72-hour HepG2 Assay for H2AX Phosphorylation (AID 2282916).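 Also: phospho-histone H2A.x immunostain intensity per cell marking DNA damage.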 The following applies: imaging, actives raise or lower the signal. A digest of the protocol: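 Readout: phospho-H2A.x immunofluorescence (FITC secondary) plus Hoechst nuclear stain, high-content imaging at 20x, six fields/well. HepG2, 72 hr compound exposure, 0.39–200 uM, final DMSO 0.5% v/v. Gain or loss fitted relative to DMSO baseline.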

Test [2] is described as follows: APR_HepG2_MitoMembPot_72hr: Apredica 72-hour HepG2 Assay for Mitochondrial Membrane Potential (AID 2282917). Particulars: imaging, actives raise or lower the signal. A digest of the protocol: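 Membrane potential read by MitoTracker Red CMXRos (250 nM, 30 min, pre-fixation) fluorescence imaging of HepG2 after 72 hr exposure. Ten concentrations, 0.39–200 uM, duplicate wells, 0.5% DMSO; fitted in both directions against DMSO baseline.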

A short description of test [3]: APR_HepG2_MitoticArrest_72hr: Apredica 72-hour HepG2 Assay for Mitotic Arrest (AID 2282918). Particulars: high-content imaging, actives raise or lower the signal. In short, it runs like this:
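High-content imaging of fixed human HepG2 cells after 72 h compound exposure (0.39–200 uM, duplicates, 0.5% DMSO); mitotic arrest scored from phospho-histone H3 and nuclear Hoechst staining relative to DMSO.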

The nature of test [4]: APR_HepG2_MicrotubuleCSK_72hr: Apredica 72-hour HepG2 Assay for Microtubule CSK Stabilty (AID 2282919). The following applies: HepG2 microtubule cytoskeleton, high-content imaging, actives raise or lower the signal. A digest of the protocol: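 High-content imaging of alpha-tubulin staining in fixed HepG2 cells after 72 hr treatment with ten concentrations from 0.39 to 200 uM (0.5% DMSO). Fitting was bidirectional against DMSO; taxol served as positive control.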

Test [5] in a line: APR_HepG2_P-H2AX_24hr: Apredica 24-hour HepG2 Assay for H2AX Phosphorylation (AID 2282920). Particulars: high-content imaging, actives raise or lower the signal. In short, it runs like this: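 High-content imaging of phospho-histone H2A.x immunofluorescence, nuclei counterstained with Hoechst 33342, in fixed HepG2 cells. Compounds ran 0.39–200 uM in duplicate for 24 h, final DMSO 0.5%. Signal change fitted both directions against DMSO.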

Test [6] can be described thus: APR_HepG2_StressKinase_72hr: Apredica 72-hour HepG2 Assay for Stress Kinase (AID 2282921). Particulars: HepG2 stress kinase (phospho-c-Jun) imaging, actives raise or lower the signal. In short, it runs like this: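 Phospho-c-Jun immunofluorescence measured by high-content imaging at 20x, six fields per well; bidirectional curve fitting against DMSO as baseline. Dosing: 0.39–200 uM, 72 h, 0.5% DMSO final.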

Test [7] can be described thus: APR_HepG2_StressKinase_24hr: Apredica 24-hour HepG2 Assay for Stress Kinase (AID 2282922). The following applies: HepG2 stress kinase (phospho-c-Jun) imaging, actives raise or lower the signal. A digest of the protocol: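 High-content imaging of phospho-c-Jun immunofluorescence in fixed, permeabilized HepG2 cells after 24 h dosing. Ten concentrations, 0.39 to 200 uM, run in duplicate at 0.5% v/v DMSO; gain or loss of signal versus DMSO.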

A short description of test [8]: APR_HepG2_MitoMass_72hr: Apredica 72-hour HepG2 Assay for Mitochondrial Mass (AID 2282924).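 Also: MitoTracker Red CMXRos stain intensity per cell imaged as mitochondrial mass.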 Particulars: high-content imaging, actives raise or lower the signal. A digest of the protocol:
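Readout is imaged MitoTracker Red (250 nM, 30 min, pre-fixation) signal, fitted bidirectionally against DMSO baseline. Human HepG2 liver cells received compound 0.39–200 uM in duplicate for 72 hr, final DMSO 0.5%.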

The nature of test [9]: APR_HepG2_NuclearSize_72hr: Apredica 72-hour HepG2 Assay for Nuclear Size (AID 2282925). Particulars: high-content imaging, actives raise or lower the signal. A digest of the protocol:
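Nuclear size was read by high-content imaging of Hoechst 33342 stain after formaldehyde fixation. Compounds ran 72 h on HepG2 at 0.39 to 200 uM, with final DMSO 0.5% v/v. Curves fitted both directions relative to DMSO control.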

The nature of test [10]: APR_HepG2_p53Act_72hr: Apredica 72-hour HepG2 Assay for p53 Activation (AID 2282923).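 Also: average cellular p53 protein immunofluorescence intensity in HepG2 cells.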 Particulars: high-content imaging, actives raise or lower the signal. A digest of the protocol:
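Readout: p53 immunofluorescence quantified by automated high-content imaging at 20x, six fields per well, nuclei located via Hoechst. Dosing ran 72 hr over ten concentrations from 0.39 to 200 uM; bidirectional curve fitting against DMSO baseline.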

The source made the active and inactive calls. The calls were made as follows: active = hit-call score of the fitted dose curve at least 0.9, where 1 is the maximum; inactive = score below 0.9.

Turning to `O=C(N[C@@H](c1ccccc1)[C@@H]1CCCCN1)c1cccc(C(F)(F)F)c1Cl`, the concentration at half-maximal activity (AC50) (usually the midpoint of the concentration-response curve, whichever way the signal moves) is 6.64 µM (active) in test [1], 9.47 µM (active) in test [3], 14.3 µM (active) in [5] and 34.3 µM (active) in [8]. The call in [2], in [4], in test [6], in test [7] and in [9] was inactive.
Take `O=C1OC(c2ccc(O)cc2)(c2ccc(O)cc2)c2ccccc21`: the concentration at half-maximal activity (AC50) in test [1] is 31 µM (active); in test [3], 50.9 µM (active); in test [4], 97.3 µM (active); in [5], 73.3 µM (active); in [10] it was 29.2 µM (active); in test [8], 102 µM (active). The compound was classed as inactive in [2], in test [7] and in [9].
With `CC(=O)[C@@]1(O)CC[C@H]2[C@@H]3CCC4=CC(=O)CC[C@]4(C)[C@H]3CC[C@@]21C`, the result in test [1], in test [2], in test [3], in test [4], in [5] and in [6] was inactive. In addition, the result in [7], in test [8] and in test [9] was inactive.
Take `CCCC(=O)O`: the compound was classed as inactive in test [1], in test [2], in [3], in test [4], in test [5] and in [6]. Moreover, the outcome in [7], in test [8] and in [9] was inactive.
On to `Cn1cnc2c1c(=O)[nH]c(=O)n2C`, for which the call in test [1], in test [2], in test [3], in test [4], in test [5] and in test [6] was inactive. Also, the outcome in [7], in test [8] and in test [9] was inactive.
For the compound `CCCCOC(=O)CCCCC(=O)OCCCC`, the compound was called inactive in test [1], in test [2], in test [3], in test [4], in [5] and in test [6]. Further, the outcome in test [7], in test [8] and in test [9] was inactive.
As to `CC(N)=O`, the compound was called inactive in test [1], in test [2], in test [3], in test [4], in test [5] and in test [6]. In addition, the call in test [7], in test [8] and in [9] was inactive.
For the compound `CC(=O)OCC(COC(C)=O)OC(C)=O`, the call in [1], in test [2], in test [3], in [4], in test [5] and in test [6] was inactive. Besides, the outcome in [7], in test [8] and in [9] was inactive.
For `OCC(CO)n1cnc(-c2ccc(F)cc2)c1-c1ccnc(Oc2ccccc2)n1`, the outcome in test [1], in test [2], in test [3], in test [4], in test [5] and in [7] was inactive. Further, the outcome in test [10], in test [8] and in [9] was inactive.
Turning to `CC(C)NCC(O)c1ccc(O)c(O)c1` (configuration not stated), the concentration at half-maximal activity (AC50) in test [1] is 86.8 µM (active). Besides, the call in [2], in test [3], in test [4], in test [5], in test [6] and in [7] was inactive. In addition, the outcome in test [8] and in test [9] was inactive.
Consider `CC(=O)O[C@]1(C(C)=O)CC[C@H]2[C@@H]3C=C(Cl)C4=CC(=O)[C@@H]5C[C@@H]5[C@]4(C)[C@H]3CC[C@@]21C`, for which the outcome in [1], in test [2], in test [3], in test [4], in [5] and in test [6] was inactive. Also, the compound was classed as inactive in [7], in test [8] and in [9].
Take `CCCCCCC(C=O)=Cc1ccccc1`: the result in test [1], in [2], in test [3], in test [4], in test [5] and in [6] was inactive. In addition, the outcome in [7], in test [8] and in test [9] was inactive.
For `O=C(O)CN(CC(=O)O)CC(=O)O`, the result in [1], in [2], in test [3], in test [4], in [5] and in [7] was inactive. The call in [10], in test [8] and in test [9] was inactive.
Consider `C/C=C/c1ccc(OC)cc1`, for which the result in [1], in test [2], in test [3], in test [4], in test [5] and in test [6] was inactive. Further, the result in [7], in test [8] and in [9] was inactive.
For the compound `CC(=O)O`, the AC50 in [1] is 92 µM (active); in test [2], 100 µM (active); in test [3] it was 92.8 µM (active); in test [5] it was 66.4 µM (active); in test [8], 0.0355 µM (active). For the same compound, the compound was classed as inactive in test [4], in test [6], in test [7] and in test [9].
`O=C(NS(=O)(=O)/C=C/c1cccs1)c1ccc(F)cc1Br`: the result in [1], in test [2], in test [3], in test [4], in [5] and in test [6] was inactive. In addition, the outcome in test [7], in test [8] and in test [9] was inactive.
Regarding `COC(=O)CCC(=O)OC`, the compound was classed as inactive in test [1], in test [2], in [3], in [4], in test [5] and in test [7]. Besides, the compound was classed as inactive in test [10], in [8] and in test [9].
Consider `CC1=C(C)S(=O)(=O)CCS1(=O)=O`, for which the AC50 in [1] was 82.3 µM (active); in test [3] it was 33.1 µM (active); in test [10], 73.8 µM (active); in test [8], 35.9 µM (active). In addition, the compound was called inactive in [2], in [4], in test [5], in [7] and in test [9].
As to `O=C1CCCCC1`, the outcome in test [1], in test [2], in [3], in [4], in test [5] and in test [7] was inactive. Further, the call in [8] and in [9] was inactive.
On to `COC(=O)[C@H]1[C@H]2C[C@@H]3c4[nH]c5cc(OC)ccc5c4CCN3C[C@H]2C[C@@H](OC(=O)c2cc(OC)c(OC)c(OC)c2)[C@@H]1OC`, for which the AC50 is 23.9 µM (active) in test [1]; 48 µM (active) in [2]; 16.3 µM (active) in [3]; 39.4 µM (active) in [4]; 30.1 µM (active) in [5]; 55.1 µM (active) in test [7]. The half-maximal activity concentration (AC50) in [10] was 24.6 µM (active); in test [8], 28.8 µM (active). The outcome in test [9] was inactive.
As for `CCc1cc(C2=C(C(=O)O)N(c3ccccc3C(F)(F)F)S(=O)(=O)c3ccccc32)cc2c1OCO2`, the outcome in [1], in test [2], in test [3], in [4], in test [5] and in test [7] was inactive. In addition, the compound was classed as inactive in [10], in test [8] and in [9].
On to `CCC(C)N(C)C(=O)c1cc2ccccc2c(-c2ccccc2Cl)n1` (configuration not stated), for which the compound was classed as inactive in test [1], in [4], in test [10] and in [9]. Besides, the AC50 in test [2] was 67.7 µM (active); in [3], 65.8 µM (active); in test [5], 69.8 µM (active); in [7], 69.2 µM (active); in test [8], 66.4 µM (active).
